Shown are actives, neighbours in structure and some others; about 7.3% of the full set was active somewhere.
ELG1 genotoxic = induces genotoxicity in HEK293T cells with luciferase-tagged ELG1. 330,000 compounds, 1.3% hits. Potency, µM (series often up to 46 µM), for inactives: at the highest dose activity change, positive = activation, usual class: activators. HEK293T ELG1-luciferase reporter, luminescence, 16 h. AID 504466; also: % of control where 0% means no effect; nearly all actives have a fitted effect of over 60% in size
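After overnight (16 hr) compound treatment at 37 °C, ELG1-luciferase HEK293T cells were lysed with ONE-Glo; luminescence quantified 30 min later at room temperature.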
SMN2 splice up = SMN2 splice variant enhancement. Potency, µM (series often up to 46.1 µM), for inactives: top-dose activity change, positive = activation, most hits filed as activators. HEK293 SMN2-luciferase splicing reporter, luminescence, 30-36 h. 210,000 compounds, 2.8% hits; also: % of control where 0% means no effect; nearly all actives have a fitted effect of over 55% in size
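HEK293 cells carry an SMN2 […]–luciferase reporter in which exon 7 inclusion puts luciferase in frame. Cells were plated 10-12 h before compound addition, then incubated 30-36 h at 37C. ONE-Glo luminescence was read; sodium butyrate at 4.5 mM final served as control.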
NPC1 promoter act = NPC1 promoter activation. 320,000 compounds, 2.4% hits. AID 485313. Potency, µM (series often up to 9.22 µM), for inactives: at the top dose activation, most hits filed as activators. Huh7 NPC1 promoter luciferase reporter, 24 h; also: % of control where 0% means no effect; nearly all actives have a fitted effect of over 60% in size
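Luminescence read-out of NPC1 promoter-driven luciferase in stably transfected Huh7 cells; compounds delivered in DMSO and left 24 h at 37C, 5% CO2, qHTS titration format.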
FLuc counter = firefly luciferase modulation, counter-screen for miR-21 project. 360,000 compounds, 6.9% hits. Potency, µM (series often up to 57.5 µM), without a hit: at the top dose activity change, negative = inhibition, actives largely listed as inhibitors. purified FLuc, Km substrates, luminescence inhibition. AID 588342;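 also: plate controls were vehicle for no effect and reference inhibitor for full effect; nearly all actives have a fitted effect of over 55% in size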
Target sequence (P08659 whole entry, looked up): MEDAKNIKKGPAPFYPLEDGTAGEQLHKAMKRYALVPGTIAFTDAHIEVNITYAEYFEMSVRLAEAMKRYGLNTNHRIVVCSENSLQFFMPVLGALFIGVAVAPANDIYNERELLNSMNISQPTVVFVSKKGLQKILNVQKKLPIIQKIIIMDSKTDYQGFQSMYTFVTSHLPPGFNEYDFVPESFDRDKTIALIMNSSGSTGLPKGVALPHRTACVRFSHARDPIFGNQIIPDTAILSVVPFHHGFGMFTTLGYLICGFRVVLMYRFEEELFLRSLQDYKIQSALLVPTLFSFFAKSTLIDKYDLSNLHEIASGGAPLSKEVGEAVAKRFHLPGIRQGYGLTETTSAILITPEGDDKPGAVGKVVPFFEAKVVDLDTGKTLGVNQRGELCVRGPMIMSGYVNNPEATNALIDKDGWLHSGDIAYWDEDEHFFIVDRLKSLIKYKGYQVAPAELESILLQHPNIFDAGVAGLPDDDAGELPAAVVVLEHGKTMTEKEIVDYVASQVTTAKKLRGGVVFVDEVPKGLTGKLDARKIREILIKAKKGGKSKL
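Purified P. pyralis luciferase, 10 nM final, with Km-level 10 uM D-luciferin and 10 uM ATP in 50 mM Tris acetate pH 7.5, 10 mM Mg acetate, 0.01% Tween-20, 0.05% BSA; 6-point qHTS titration about 60 µM downward; luminescence read.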
Rab9 prom act = activates the Rab9 promoter. Huh7 Rab9 promoter-luciferase reporter, luminescence, 24 h. Potency, µM (highest dose often 9.22 µM), for inactives: at the highest dose activation, negative = inhibition, usual class: activators. 320,000 compounds, 2.8% hits. AID 485297; also: % of control where 0% means no effect; nearly all actives have a fitted effect of over 60% in size
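Cells were plated at 1500 per well in reduced-serum medium with 10% FBS and left 2 h. Compound in DMSO was then added for 24 h at 37 °C. Reporter signal was read by luminescence after 10 min with luciferase detection reagent.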
p53 reactivator = re-activators of mutant p53; H1299 p53-A138V BP100-luciferase reporter, luminescence, 24 h; AID 504706; Potency, µM (doses to about 92.2 µM), for inactives: at the highest dose activity change, positive = activation, most hits filed as activators; 320,000 compounds, 0.063% hits; also: % of control where 0% means no effect; nearly all actives have a fitted effect of over 45% in size
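H1299 (p53-null), stable ts p53-A138V + BP100-Luc; 1000 cells/well, Opti-MEM/10% FBS; cpd 4 pt, 1:5; 24 h, 37 deg C, 5% CO2; detection reagent 10 min RT; luminescence.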
The depositor's hits bear a star; ? = inconclusive; · = no result given; [ ] = remark or other dose. Calls follow the shape of the dose curve; as a rule, active = well fitted curve in the direction sought with a large enough effect; inconclusive = small, poorly fitted or top-dose-only effect, or another doubt; inactive = no such curve, though single readings can be large; an effect the other way counts as inactive or inconclusive. Potency is read from the fitted curve at half-maximal effect.

SMILES | ELG1 genotoxic | SMN2 splice up | NPC1 promoter act | FLuc counter | Rab9 prom act | p53 reactivator
N/C(=N\OC(=O)N1CCOCC1)c1ccc(Cl)cc1 | 6% | -82% | 21% | ? | ? | ?
Cc1cc(C)cc(NC(=O)C(=O)NCCCN2CCCC2=O)c1 | 13µM* | · | ? | ? | ? | 9%
CCN(CC)C(=O)CSc1nc(N)c(C(=O)Nc2ccc(OC)cc2)s1 | -4% | -23% | 1% | 24µM* | -2% | 0%
O=C(Nc1nccs1)c1ccc(COc2c(F)c(F)cc(F)c2F)o1 | 7% | · | 24% | 0% | 2% | 32%
O=[N+]([O-])c1ccc2nc(-c3ccccc3)oc2c1 | ? | 11µM* | 2.8µM* | 9.5µM* | 3.2µM* | ?
O=C(Nc1ccccc1O)c1ccc(Cl)cc1 | ? | -13% | 3.2µM* | 27µM* | ? | ?
Nc1cccc2c1C(=O)N(CCOc1ccc(F)cc1)C2=O | 2.1µM* | · | 1.8µM* | 2.7µM* | 1.6µM* | ?
Cc1ccc(O)c(NC(=O)c2cccc(S(=O)(=O)N3CCCCC3)c2)c1 | -1% | 4.5µM* | 0% | -9% | -2% | 12%
O=C(CSc1ncnc2scc(-c3ccccc3)c12)Nc1ccc(C(=O)O)cc1 | 5% | · | -40% | 21µM* | 9% | -5%
CCc1cccc(C)c1NC(=O)c1cn2c3c(ccc(Cl)c3c1=O)OC(C)C2 (stereo unspecified) | · | · | · | 11% | · | ·
COc1ccc(-n2c(=O)c3c4c(sc3n(Cc3c(F)cccc3Cl)c2=O)CN(C(C)=O)CC4)cc1OC | · | · | · | -2% | · | ·
COc1cc(C2NC(=S)NC(C)=C2C(=O)Nc2ccc(C)cc2)ccc1O (stereo unspecified) | 17% | · | ? | ? | 2.2µM* | ?
CCN(CC)CCOC(=O)c1ccc(NC(=O)c2cc3c(=O)n(CC)c4ccccc4c3s2)cc1 | · | 9% | · | -5% | · | ·
CCOc1ccc(CNC(=O)c2cccn2-c2nnc(N3CCCCC3)s2)cc1OC | · | · | · | -9% | · | ·
O=C(NCC1CCCO1)c1ccccc1-c1nc(-c2ccc(F)cc2)no1 (stereo unspecified) | -5% | -42% | 1% | ? | -1% | -1%
CCOC(=O)CSc1ncnc2c1nnn2-c1ccc(F)cc1 | 6% | -15% | 0% | 15µM* | 3% | 4%
Oc1ccc(C=Nc2cccc3ncccc23)c(O)c1 | -7% | 24% | -2% | 2% | -8% | 1%
O=C(CNC(=O)c1cccs1)N/N=C/c1cccc(Cl)c1 | 3% | · | -4% | -11% | -1% | -12%
COc1ccc(/C(N)=N/OC(=O)c2ccco2)cc1OC | ? | 11µM* | ? | ? | ? | ?
CN(C)c1ccc(N=Nc2ccccc2Br)cc1 | ? | · | 3.5µM* | 0.19µM* | 6.3µM* | ?
CCc1cc2ccc(C)cc2nc1SCC(=O)Nc1c[nH]c(=O)[nH]c1=O | 5% | 20% | -1% | 0% | -4% | -1%
CCc1nnc(NC(=O)c2cc(=O)c3cc(C)c(C)cc3o2)s1 | · | 6% | · | ? | · | ·
O=C(CSc1nc2c([nH]c3ccccc32)c(=O)n1-c1cccc(C(F)(F)F)c1)N1CCCC1 | · | · | · | 2% | · | ·
COc1ccc(C(O)c2ncc(C(F)(F)F)cc2Cl)cc1 (stereo unspecified) | 0% | · | 2% | 1% | -3% | 9%
S=C(Nc1ccccc1)c1ccccn1 | ? | ? | 3.5µM* | 8.5µM* | 2.8µM* | ?
SMILES | ELG1 genotoxic | SMN2 splice up | NPC1 promoter act | FLuc counter | Rab9 prom act | p53 reactivator
O=C(Nc1cccs1)Nc1ccc(Br)cc1F | 1% | 0% | 1% | 12µM* | -1% | ?
CCOC(=O)c1sc(NC(=O)Nc2ccc(F)cc2)nc1C | ? | 1.3µM* | 1.6µM* | 1.5µM* | 1.3µM* | ?
CCN1CCC(N(Cc2ccc3c(c2)OCO3)C(=O)Nc2cc(Cl)ccc2C(=O)OC)CC1 | · | · | · | 1% | · | ·
Cc1ccc(/C=C/C(=O)OCC(=O)Nc2cccc(S(=O)(=O)N(C)C)c2)o1 | -1% | 6% | 2% | 21µM* | -2% | 4%
O=C(OCC(=O)c1c[nH]c2ccccc12)c1cccc([N+](=O)[O-])c1 | 11% | · | 16% | 17µM* | 13% | ?
Cc1c(NC(=O)c2cccc(NC(=O)c3ccco3)c2)cccc1C(=O)O | 0% | 8% | -3% | 19µM* | 3% | 8%
O=C(COc1ccc(C(=S)N2CCCC2)cc1)Nc1ccc(F)cc1 | -4% | · | -3% | 1% | 2% | 2%
Cc1ccc(C)c(N2CCN(CCCNC(=O)C3COc4ccccc4C3)CC2)c1 (stereo unspecified) | · | · | · | -5% | · | ·
CCOC(=O)Cn1c(=O)oc2cc(S(=O)(=O)Nc3cc(OC)cc(OC)c3)ccc21 | · | 0% | · | -8% | · | ·
Fc1ccc2[nH]c3c(Cl)ncnc3c2c1 | -1% | · | -7% | 0% | -14% | 7%
COc1ccc(-n2cc(CN(C)C(C)c3ccncn3)c(-c3cccc(F)c3)n2)cc1 (stereo unspecified) | -13% | · | -6% | ? | -1% | -1%
Cn1c(SCC(=O)Nc2cccc(C(=O)O)c2)nnc1-c1cc2cc(Br)ccc2o1 | 0% | · | 7% | 2.7µM* | -1% | -3%
Cc1cccc(-c2cc3nc(-c4ccccc4)cc(=O)n3[nH]2)c1 | ? | · | 2µM* | 7.6µM* | 2.8µM* | ?
CSc1nnc(N2C(=O)C(O)=C(C(=O)c3ccc(C)o3)C2c2ccc(C)cc2)s1 (stereo unspecified) | 1.3µM* | · | 0.63µM* | ? | 0.79µM* | ?
O=C(CSCc1ccco1)N1CCc2ccccc21 | ? | · | 2.8µM* | 9.5µM* | 3.5µM* | ?
c1ccc(CSc2ccc(-c3ccc4c(c3)OCO4)nn2)cc1 | ? | 18µM* | 3.5µM* | 2.7µM* | 3.2µM* | ?
Cc1ccc2c(COC(=O)C34CC5CC(CC(C5)C3)C4)cc(=O)oc2c1 | ? | 21% | ? | ? | 4µM* | 16%
COC(=O)c1ccc(NC(=O)Nc2ccccc2C)cc1 | 5% | -21% | ? | 4.8µM* | ? | 17%
O=C(CN1CCCC1)Nc1nc(-c2ccc3c(c2)CCN3C(=O)c2ccccc2F)cs1 | -15% | · | 20% | 24µM* | 13% | 12%
CCOc1ccc(CNC(=S)N/N=C\c2ccc([N+](=O)[O-])cc2)cc1 | ? | -38% | 5% | 6% | -2% | ?
CCc1ccc(NC(=O)Cn2c(=O)n(-c3cc(OC)c(OC)c(OC)c3)c(=O)c3ccccc32)cc1 | · | ? | · | 0% | · | ·
O=C(/C=C/c1cccs1)Nc1cccnc1 | ? | 18µM* | ? | 5.4µM* | 2.8µM* | ?
COc1ccc(CNC(=O)c2ccc3c(c2)nc2n3CCCCC2)cc1 | · | · | · | 17µM* | · | ·

High-throughput results (PubChem)
